{"source": "PubChem BioAssay", "key": {"[1]": {"test": "EMT-state selective cytotoxicity in co-culture – imaging, PC-3E GFP, TEM4-18 mCherry, primary screen (AID 1345086;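 active = compounds killing one labelled cell type while sparing the other, by normalised counts and ratio limits, not self-fluorescent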;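 for all read-outs here: cells exposed to compound for 72 h before imaging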;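 for red/green cell ratio (normalised): normalised mesenchymal count divided by normalised epithelial count so high means epithelial killing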)", "settings": "PC-3E GFP / TEM4-18 mCherry co-culture, imaging cell counts, at 1 µM; for red/green cell ratio (normalised): actives lie on both sides, counts scaled to control wells, 1 = unselective"}, "[2]": {"test": "modulation of C. elegans fzo-1 (AID 1259413; call rule not given here;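 note: fzo-1 mutant C. elegans worms in liquid wells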)", "settings": "C. elegans fzo-1 modulator screen, mean read-out; stronger effect = higher value"}, "[3]": {"test": "viability loss with induced miR-34 in A549 – imaging, A549 dox-inducible miR-34, nuclei and caspase counts, primary screen (AID 1347080;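 active = compounds whose cell count with miR-34 switched on is under 0.7 times the count with it off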)", "settings": "A549 miR-34 inducible, Hoechst nuclei count, 48 h"}, "[4]": {"test": "MELAS cybrid and Rieske KO viability enhancers – cell-based, MELAS cybrids, Rieske KO mouse fibroblasts, CellTiter-Glo, primary screen (AID 1508586;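 active = mean z-score across replicates of 1.96 or higher in either the MELAS or the Rieske mutant cell line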;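 note: z relative to plate mean and SD of compound and empty wells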)", "settings": "low glucose"}, "[5]": {"tested_on": "Aerobactin synthetase IucA (Klebsiella pneumoniae)", "test": "inhibition of K. pneumoniae IucA enzyme – biochemical, Tocris library, absorbance (AID 1345561; call rule not given here;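 note: 100% = enzyme without compound and 0% = no enzyme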)", "settings": "purified IucA enzyme assay, absorbance (OD) read-out; stronger effect = lower value; concentration not given here"}, "[6]": {"test": "viability loss in pontine glioma line – cell-based, SU-DIPG-XVII, MIPE5.0, CellTiter-Glo, qHTS, dose response (AID 1347060; cut-off not given, nearly all actives have AC50 up to about 26 µM;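 for AC50: cells exposed to compound for 48 hours before viability readout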)", "settings": "CellTiter-Glo ATP luminescence"}, "[7]": {"test": "viability loss in pontine glioma line – cell-based, SU-DIPG-XIII, MIPE4.0, CellTiter-Glo, qHTS, dose response (AID 1347061; cut-off not given, nearly all actives have AC50 up to about 37 µM;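 note: cells exposed to compound for 48 hours before readout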)", "settings": "CellTiter-Glo ATP luminescence"}, "[8]": {"test": "viability loss in pontine glioma line – cell-based, JHH-DIPG-1, MIPE4.0, CellTiter-Glo, qHTS, dose response (AID 1347062; cut-off not given, nearly all actives have AC50 up to about 27 µM;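 for AC50: cells exposed to compound for two days before readout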)", "settings": "JHH-DIPG-1 viability, CellTiter-Glo ATP luminescence"}, "[9]": {"test": "viability loss in pontine glioma line – cell-based, SU-DIPG-XIII, MIPE5.0, CellTiter-Glo, qHTS, dose response (AID 1347064; cut-off not given, nearly all actives have AC50 up to about 23 µM;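 for AC50: cells exposed to compound for 48 hours before the viability read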)", "settings": "CellTiter-Glo ATP luminescence"}, "[10]": {"test": "growth inhibition of DIPG cells – cell-based, MIPE5.0 library, qHTS (AID 1347068; cut-off not given, nearly all actives have IC50 up to about 30 µM;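 for IC50: cells exposed to compound for 48 hours before viability readout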)", "settings": "SU-DIPG-XXV viability"}, "[11]": {"test": "chitosan synthesis blockers in C. neoformans – flow cytometry, Cibacron Brilliant Red staining (AID 1347148; call rule not given here;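 note: compound exposure lasted three days at 37 degrees C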)", "settings": "Cryptococcus neoformans chitosan, stronger effect = lower value; at 10 µM unless noted"}, "[12]": {"test": "blockers of cellular phospholipid synthesis – cell-based, LOPAC library, screen 4, primary screen (AID 1347384; call rule not given here)", "settings": "animal cells, phospholipid biosynthesis inhibition screen; at 10 µM"}, "[13]": {"test": "viability loss in pontine glioma line – cell-based, SU-DIPG-IV, MIPE4.0, CellTiter-Glo, qHTS, dose response (AID 1347063; cut-off not given, nearly all actives have AC50 up to about 30 µM;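 note: compound exposure lasted 48 hours before the viability readout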)", "settings": "CellTiter-Glo ATP luminescence"}, "[14]": {"test": "viability loss in pontine glioma line – cell-based, SU-DIPG-XXV, MIPE5.0, CellTiter-Glo, qHTS, dose response (AID 1347065; cut-off not given, nearly all actives have AC50 up to about 26 µM;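 note: cells exposed to compound for 48 hours before ATP readout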)", "settings": "CellTiter-Glo ATP luminescence"}, "[15]": {"test": "growth inhibition of DIPG cells – cell-based, MIPE4.0 library, CellTiter-Glo luminescence, qHTS (AID 1347066; cut-off not given, nearly all actives have AC50 up to about 30 µM;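 note: cells exposed to compound for 48 hours before readout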)", "settings": "SU-DIPG-VI viability, CellTiter-Glo ATP luminescence"}, "[16]": {"test": "JHH-DIPG-1 glioma cell viability, MIPE5.0 library, CellTiter-Glo luminescence, qHTS (AID 1347067; cut-off not given, nearly all actives have AC50 up to about 26 µM;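 note: cells exposed to compound for 48 hours before readout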)", "settings": "JHH-DIPG-1 glioma viability, CellTiter-Glo ATP luminescence"}, "[17]": {"test": "compounds altering HSF1 focus formation in cells – imaging, Selleck Cancer Library (AID 1347162; in the data active = plate-normalised HSF1 focus index below about 0.46)", "settings": "human cells, HSF1 nuclear foci imaging, at 10 µM; SSMD: measured here: HSF1 foci SSMD mean; cell count: measured here: cell number; plate-normalised HSF1 focus index: stronger effect = lower value"}, "[18]": {"test": "drug combination growth inhibition, ovarian cancer – cell-based, oncology-focused library, rucaparib conditional, profiling panel (AID 1508598)", "settings": "patient-derived ovarian cancer cells, CellTiter-Glo viability, 144 h, stronger effect = lower value"}, "[19]": {"settings": "measured here: epithelial PC-3E GFP cell survival"}, "[20]": {"settings": "measured here: mesenchymal TEM4-18 mCherry cell survival"}, "[21]": {"settings": "MELAS cybrid survival, CellTiter-Glo 48 h, stronger effect = higher value"}, "[22]": {"settings": "Rieske KO mouse fibroblast survival, CellTiter-Glo 72 h"}}, "note": "Values joined by “and” are separate entries in the source; they are usually repeats but may differ in a detail not shown here. Identical values can stand only once. Records with an inconclusive call do not appear. Active and inactive are the calls of the source.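 Rule for the calls, unless noted: active = normalized viability below 100% at a tested concentration; inactive = the rest.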", "data": [{"smiles": "O=C(O)/C=C(\\CC(=O)O)C(=O)O", "values": [{"measurement": "red/green cell ratio (normalised)", "setting": "[1]", "value": "1.06 (inactive)"}, {"measurement": "normalised cell number", "setting": "[1]; [19]", "value": 1.18}, {"measurement": "normalised cell number", "setting": "[1]; [20]", "value": 1.25}]}, {"smiles": "CCCCCCOc1ccccc1C(N)=O", "values": [{"measurement": "red/green cell ratio (normalised)", "setting": "[1]", "value": "1 (inactive)"}, {"measurement": "normalised cell number", "setting": "[1]; [19]", "value": 0.94}, {"measurement": "normalised cell number", "setting": "[1]; [20]", "value": 0.94}]}, {"smiles": "CCCCCCCCCCCCCCCCC(C(=O)O)C(O)(CC(=O)O)C(=O)O", "note": "(stereo not drawn)", "values": [{"measurement": "red/green cell ratio (normalised)", "setting": "[1]", "value": "1.03 (inactive)"}, {"measurement": "normalised cell number", "setting": "[1]; [19]", "value": 1}, {"measurement": "normalised cell number", "setting": "[1]; [20]", "value": 1.03}]}, {"smiles": "CC(=O)Nc1ccc(CC(=O)O)cc1", "values": [{"measurement": "mean signal", "setting": "[2]", "value": "292 (inactive)"}, {"measurement": "fold change", "setting": "[3]; stronger effect = lower value, cell number ratio, induced over uninduced", "value": "0.951 (inactive)"}, {"measurement": "fold change", "setting": "[3]; measured here: relative caspase fold change +Dox/-Dox", "value": 1.68}, {"measurement": "cell count", "setting": "[3]; measured here: total cells with miR-34 induction, stronger effect = lower value", "value": 9700}, {"measurement": "cell count", "setting": "[3]; measured here: total cells without miR-34 induction", "value": 10200}, {"measurement": "z-score", "setting": "[4]; [21]", "value": "-0.406 (inactive)"}, {"measurement": "z-score", "setting": "[4]; [22]", "value": -0.418}]}, {"smiles": "CS(=O)(=O)Nc1ccc([N+](=O)[O-])cc1Oc1ccccc1", "values": [{"measurement": "red/green cell ratio (normalised)", "setting": "[1]", "value": "0.96 (inactive)"}, {"measurement": "normalised cell number", "setting": "[1]; [19]", "value": 1.05}, {"measurement": "normalised cell number", "setting": "[1]; [20]", "value": 1.01}, {"measurement": "remaining activity", "setting": "[5]", "value": "111% (inactive)"}, {"measurement": "outcome", "setting": "[6]", "value": "inactive"}, {"measurement": "outcome", "setting": "[7]", "value": "inactive"}, {"measurement": "outcome", "setting": "[8]", "value": "inactive"}, {"measurement": "outcome", "setting": "[9]", "value": "inactive"}, {"measurement": "outcome", "setting": "[10]", "value": "inactive"}, {"measurement": "fold fluorescence", "setting": "[11]", "value": "4.45 [at 162.2 µM] (inactive)"}, {"measurement": "outcome", "setting": "[12]", "value": "inactive"}, {"measurement": "z-score", "setting": "[4]; [21]", "value": "-0.305 (inactive) and 0.634 (inactive) and -0.303 (inactive)"}, {"measurement": "z-score", "setting": "[4]; [22]", "value": "1.18 and 0.441 and -0.993"}]}, {"smiles": "N[C@@H](CCC(=O)N[C@@H](CS)C(=O)NCC(=O)O)C(=O)O", "values": [{"measurement": "red/green cell ratio (normalised)", "setting": "[1]", "value": "1.12 (inactive)"}, {"measurement": "normalised cell number", "setting": "[1]; [19]", "value": 0.76}, {"measurement": "normalised cell number", "setting": "[1]; [20]", "value": 0.85}]}, {"smiles": "Cc1ccc(C(C)C)cc2c(C)ccc1-2", "values": [{"measurement": "red/green cell ratio (normalised)", "setting": "[1]", "value": "0.74 (inactive)"}, {"measurement": "normalised cell number", "setting": "[1]; [19]", "value": 1.25}, {"measurement": "normalised cell number", "setting": "[1]; [20]", "value": 0.92}]}, {"smiles": "Cc1nc2n(c(=O)c1CCN1CCC(c3noc4cc(F)ccc34)CC1)CCC[C@H]2O", "values": [{"measurement": "red/green cell ratio (normalised)", "setting": "[1]", "value": "1.17 (inactive)"}, {"measurement": "normalised cell number", "setting": "[1]; [19]", "value": 0.84}, {"measurement": "normalised cell number", "setting": "[1]; [20]", "value": 0.98}]}, {"smiles": "Cc1cc2c(C(C)C)c(O)c(O)c(C=O)c2c(O)c1-c1c(C)cc2c(C(C)C)c(O)c(O)c(C=O)c2c1O", "values": [{"measurement": "red/green cell ratio (normalised)", "setting": "[1]", "value": "0.91 (inactive)"}, {"measurement": "normalised cell number", "setting": "[1]; [19]", "value": 1.04}, {"measurement": "normalised cell number", "setting": "[1]; [20]", "value": 0.95}, {"measurement": "remaining activity", "setting": "[5]", "value": "103% (inactive)"}, {"measurement": "AC50", "setting": "[6]", "value": "7.42 µM (active)"}, {"measurement": "AC50", "setting": "[7]", "value": "23.5 µM (active)"}, {"measurement": "AC50", "setting": "[8]", "value": "18.7 µM (active)"}, {"measurement": "AC50", "setting": "[13]", "value": "18.7 µM (active)"}, {"measurement": "AC50", "setting": "[9]", "value": "10.5 µM (active)"}, {"measurement": "AC50", "setting": "[14]", "value": "7.42 µM (active)"}, {"measurement": "AC50", "setting": "[15]", "value": "8.33 µM (active)"}, {"measurement": "AC50", "setting": "[16]", "value": "2.95 µM (active)"}, {"measurement": "IC50", "setting": "[10]", "value": "23.5 µM (active)"}, {"measurement": "SSMD", "setting": "[17]", "value": -10.3}, {"measurement": "cell count", "setting": "[17]", "value": 5460}, {"measurement": "plate-normalised HSF1 focus index", "setting": "[17]", "value": "0.468 (active)"}, {"measurement": "outcome", "setting": "[12]", "value": "inactive"}, {"measurement": "viability", "setting": "[18]; at 0.000305 µM, OCI-C5x cells, with rucaparib 10 µM, 100% = cells with rucaparib alone", "value": "113% (inactive)"}, {"measurement": "viability", "setting": "[18]; at 0.000305 µM, OCI-C5x cells, without rucaparib", "value": "130% (inactive)"}, {"measurement": "viability", "setting": "[18]; at 0.000305 µM, OCI-P5x cells, with rucaparib 20 µM, 100% = cells with rucaparib alone", "value": "95.4% (active)"}, {"measurement": "viability", "setting": "[18]; at 0.000305 µM, OCI-P5x cells, without rucaparib", "value": "103% (inactive)"}, {"measurement": "viability", "setting": "[18]; at 0.00122 µM, OCI-C5x cells, with rucaparib 10 µM, 100% = cells with rucaparib alone", "value": "115% (inactive)"}, {"measurement": "viability", "setting": "[18]; at 0.00122 µM, OCI-C5x cells, without rucaparib", "value": "120% (inactive)"}, {"measurement": "viability", "setting": "[18]; at 0.00122 µM, OCI-P5x cells, with rucaparib 20 µM, 100% = cells with rucaparib alone", "value": "95.6% (active)"}, {"measurement": "viability", "setting": "[18]; at 0.00122 µM, OCI-P5x cells, without rucaparib", "value": "104% (inactive)"}, {"measurement": "viability", "setting": "[18]; at 0.00488 µM, OCI-C5x cells, with rucaparib 10 µM, 100% = cells with rucaparib alone", "value": "119% (inactive)"}, {"measurement": "viability", "setting": "[18]; at 0.00488 µM, OCI-C5x cells, without rucaparib", "value": "131% (inactive)"}, {"measurement": "viability", "setting": "[18]; at 0.00488 µM, OCI-P5x cells, with rucaparib 20 µM, 100% = cells with rucaparib alone", "value": "96.5% (active)"}, {"measurement": "viability", "setting": "[18]; at 0.00488 µM, OCI-P5x cells, without rucaparib", "value": "108% (inactive)"}, {"measurement": "viability", "setting": "[18]; at 0.0195 µM, OCI-C5x cells, with rucaparib 10 µM, 100% = cells with rucaparib alone", "value": "113% (inactive)"}]}]}
